This is part of a sample that, as a whole, favours compounds with a hit. Of some 83,000 tested, about 20% had one in any assay.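 Percent growth is the endpoint: 0 to 100 indicates growth inhibition (40 means 60% inhibition), 0 means no net growth, and negative values indicate cell death.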 A number with no mark means an inactive call. Calls of active or inactive are those of the source. The calls were made as follows: active = growth percent below 10; inactive = the rest.

Results on eight molecules are retold here after PubChem BioAssay (NCI).

Test in all cases: NCI-60 one-dose screen, 48 h (100 = growth as untreated, 0 = no growth, -100 = all killed)
One assay relates to DU-145 prostate. To be noted: 10 µM unless noted.
The next assay concerns K-562 leukemia. The note with it: 10 µM unless noted.
A further assay concerns MALME-3M melanoma. The note with it: 10 µM unless noted.
In a further assay the test system is MDA-MB-231 breast. To be noted: 10 µM unless noted.
Another assay deals with RXF 393 renal. The note with it: 10 µM unless noted.
Another assay concerns SF-268 CNS. The note with it: 10 µM unless noted.
A further assay relates to SF-295 CNS. To be noted: 10 µM unless noted.
The test system of the next assay is SF-539 CNS. The note with it: 10 µM unless noted.
The test system of the next assay is UACC-257 melanoma. The note with it: 10 µM unless noted.
The test system of a further assay is HCT-15 colon. The note with it: 10 µM unless noted.
The subject of the next assay is HT29 colon. The note with it: 10 µM unless noted.
The next assay has as its system SNB-75 CNS. The note with it: 10 µM unless noted.
The test system of the next assay is SNB-19 CNS. To be noted: 10 µM unless noted.
Another assay relates to U251 CNS. The note with it: 10 µM unless noted.
A further assay concerns PC-3 prostate. To be noted: 10 µM unless noted.
Another assay has as its system SK-MEL-5 melanoma. The note with it: 10 µM unless noted.
A further assay has as its system UACC-62 melanoma. To be noted: 10 µM unless noted.
Another assay concerns SK-MEL-28 melanoma. To be noted: 10 µM unless noted.
In a further assay the test system is LOX IMVI melanoma. The note with it: 10 µM.
The next assay deals with M14 melanoma. The note with it: 10 µM unless noted.

Regarding `CCCCc1c(Nn2cnnn2)no[n+]1[O-]`, the growth in the assay on DU-145 prostate is 56.2%; in the assay with K-562 leukemia, 28.2%; with MALME-3M melanoma, 68.7%; with MDA-MB-231 breast, 49.3%; with RXF 393 renal, 39.5%; with SF-268 CNS it was 82.2%. The growth was 56.9% in the assay on SF-295 CNS; 57% with SF-539 CNS; 68.5% with UACC-257 melanoma; 32.8% in the assay with HCT-15 colon; 59.5% in the assay with HT29 colon; 48.9% in the assay with SNB-75 CNS. Moreover, the growth in the assay with SNB-19 CNS is 72.3%; in the assay with U251 CNS, 51.3%; in the assay with PC-3 prostate, 58.1%; in the assay with SK-MEL-5 melanoma, 80.6%; in the assay on UACC-62 melanoma it was 52.4%; in the assay with SK-MEL-28 melanoma, 73%.

As to `COc1ccc(-c2nc(SCC(C)C)nc(NCCc3c[nH]c4ccccc34)c2C#N)cc1`, the growth is 77.2% in the assay on DU-145 prostate; 33.1% in the assay with K-562 leukemia; 87.3% with MALME-3M melanoma; 36.5% in the assay with MDA-MB-231 breast; -8.09% (active) with RXF 393 renal; 58.1% in the assay with SF-268 CNS. In addition, the growth in the assay on SF-295 CNS was 45%; in the assay with SF-539 CNS, 48%; in the assay on UACC-257 melanoma, 98.1%; with HCT-15 colon, 29.4%; with HT29 colon, 35%; with SNB-75 CNS it was 74.1%. Also, the growth is 40.7% in the assay with U251 CNS; 24% in the assay with PC-3 prostate; 37.2% in the assay on SK-MEL-5 melanoma; 76.2% with UACC-62 melanoma; 46.1% with LOX IMVI melanoma; 71.5% with SK-MEL-28 melanoma.

As to `CCCSc1nc(Nc2ccc(S(N)(=O)=O)cc2)c(C#N)c(-c2cc(OC)c(OC)c(OC)c2)n1`, the growth in the assay on DU-145 prostate was 26.2%; with K-562 leukemia it was 2.89% (active); with MALME-3M melanoma, -2.83% (active); in the assay on MDA-MB-231 breast, 43.9%; in the assay on RXF 393 renal it was -2.49% (active); with SF-268 CNS it was 45.2%. Further, the growth in the assay on SF-295 CNS is 14.1%; with SF-539 CNS, 37%; in the assay with UACC-257 melanoma, 42%; in the assay on HCT-15 colon, 15.3%; in the assay with HT29 colon, 16.6%; with SNB-19 CNS, 43.8%. In addition, the growth in the assay on U251 CNS is 27.4%; in the assay with PC-3 prostate, 12.6%; with SK-MEL-5 melanoma, 6.41% (active); in the assay on UACC-62 melanoma it was 21%; with LOX IMVI melanoma, 5.09% (active); with SK-MEL-28 melanoma, 35.8%.

For `COc1ccc(C2=NN(c3ccccc3)C(c3ccc(OC)c(OCc4ccccc4)c3)C2)cc1OC` (centres undefined), the growth in the assay with DU-145 prostate was 105%; with K-562 leukemia it was 95%; in the assay with MALME-3M melanoma it was 92.6%; in the assay on MDA-MB-231 breast it was 100%; with RXF 393 renal, 98.1%; in the assay with SF-268 CNS, 96.5%. The growth in the assay with SF-295 CNS is 107%; with SF-539 CNS, 99.9%; with UACC-257 melanoma, 103%; with M14 melanoma, 104%; in the assay with HCT-15 colon, 83.8%; in the assay with SNB-75 CNS, 90.6%. Besides, the growth in the assay with SNB-19 CNS is 88.1%; with U251 CNS it was 92.4%; with PC-3 prostate, 98%; in the assay on SK-MEL-5 melanoma, 94.1%; with UACC-62 melanoma, 81.8%; in the assay on SK-MEL-28 melanoma, 115%.

`O=C(COc1ccc(NC(=O)Nc2ccc(Cl)cc2)cc1)N/N=C/c1ccccc1`: the growth in the assay with DU-145 prostate was -23.9% (active); in the assay on K-562 leukemia, -15.2% (active); in the assay with MALME-3M melanoma it was -90.8% (active); with MDA-MB-231 breast it was -87.9% (active); in the assay with RXF 393 renal, -85.2% (active); in the assay on SF-268 CNS, -55.2% (active). Besides, the growth with SF-295 CNS is -96.6% (active); in the assay on SF-539 CNS, -95.3% (active); in the assay with UACC-257 melanoma, -36.6% (active); in the assay on M14 melanoma, -66.1% (active); in the assay with HCT-15 colon, -80.3% (active); in the assay with SNB-75 CNS, -37.4% (active). Further, the growth in the assay with U251 CNS was -86.2% (active); in the assay with PC-3 prostate it was -72.9% (active); in the assay on SK-MEL-5 melanoma, -94% (active); in the assay with UACC-62 melanoma, -87.5% (active); with LOX IMVI melanoma, -97.5% (active); in the assay with SK-MEL-28 melanoma, -84.9% (active).

Regarding `CNC(=O)c1cc(Oc2ccc3nc(NC(=O)Nc4cccc(OC(F)(F)F)c4)sc3c2)ccn1`, the growth with DU-145 prostate is 36.8%; with K-562 leukemia, 47.1%; in the assay with MALME-3M melanoma, -25.2% (active); in the assay with RXF 393 renal, -40.1% (active); in the assay with SF-268 CNS, 11.8%; with SF-295 CNS, -18.9% (active). Moreover, the growth was -57.8% (active) in the assay with SF-539 CNS; 47.9% with UACC-257 melanoma; 44.8% with M14 melanoma; 51.1% in the assay with HCT-15 colon; 25% in the assay on HT29 colon; 6.6% (active) with SNB-75 CNS. For the same molecule, the growth with SNB-19 CNS is -46.6% (active); with U251 CNS, 2.42% (active); in the assay with PC-3 prostate, 4.97% (active); with SK-MEL-5 melanoma, 53.7%; with UACC-62 melanoma, -4.81% (active); with SK-MEL-28 melanoma, 31.9%.

`N#Cc1c(-c2ccc(Br)cc2)nc2n[nH]c(-c3ccc(Br)cc3)c2c1-c1ccc(C(F)(F)F)cc1`: the growth is 26.2% with DU-145 prostate; -9.32% (active) in the assay on K-562 leukemia; -14.5% (active) with MALME-3M melanoma; 46.7% in the assay on RXF 393 renal; 34.7% in the assay on SF-268 CNS; 1.6% (active) in the assay with SF-295 CNS. The growth with SF-539 CNS is 54.2%; in the assay on UACC-257 melanoma, 28.5%; in the assay on M14 melanoma, 29.2%; in the assay on HCT-15 colon, 5.75% (active); in the assay with HT29 colon it was 20.6%; in the assay on SNB-75 CNS, -3.08% (active). The growth in the assay with SNB-19 CNS is 20.5%; in the assay with U251 CNS it was 20.7%; with PC-3 prostate, 14.5%; in the assay on SK-MEL-5 melanoma it was 14.3%; in the assay on UACC-62 melanoma, 0.103% (active); with SK-MEL-28 melanoma, 49.5%.

Take `C=Cn1cc(C(=O)O)c(=O)c2cc(F)c(N3CCN(c4nccc(-c5nccs5)n4)CC3)cc21`: the growth with DU-145 prostate is -3.99% (active); in the assay on K-562 leukemia, 11.4%; in the assay with MALME-3M melanoma, -29.2% (active); in the assay on RXF 393 renal it was -52.3% (active); in the assay on SF-268 CNS, 22%; with SF-295 CNS it was -26.4% (active). For the same molecule, the growth was -42.7% (active) in the assay on SF-539 CNS; -27.3% (active) with UACC-257 melanoma; -1.11% (active) in the assay with M14 melanoma; -51.5% (active) with HCT-15 colon; -52% (active) with HT29 colon; -23.3% (active) in the assay on SNB-75 CNS. Moreover, the growth with SNB-19 CNS was -0.431% (active); with U251 CNS, 5.03% (active); in the assay with PC-3 prostate, 8.48% (active); in the assay with SK-MEL-5 melanoma it was -47.7% (active); with UACC-62 melanoma, -84.7% (active); in the assay on SK-MEL-28 melanoma, -38.5% (active).
